# Reference: the supplement of paper PMC6992640
# Test system: UCD52 (cells of a triple-negative basal-like breast cancer xenograft)
# Experiment: cell viability of combination (% of vehicle); higher = less cytotoxic
# Conditions: 1 µM; 72 h; partner dose: 10 nM
# Method: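 PDX cells were treated for 72 h with each drug at 1 µM plus carfilzomib (10 nM; 100 nM for WHIM2). Luciferase viability is expressed as percent of vehicle.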
row,Compound,cell viability of combination
1,Cc1cc(C(C#N)c2ccc(Cl)cc2)c(Cl)cc1NC(=O)c1cc(I)cc(I)c1O (stereo not given) [Closantel] + CC(C)C[C@H](NC(=O)[C@H](CCc1ccccc1)NC(=O)CN1CCOCC1)C(=O)N[C@@H](Cc1ccccc1)C(=O)N[C@@H](CC(C)C)C(=O)[C@@]1(C)CO1 [Carfilzomib],65.7
2,CCCCCCCCCCCCCCCC[N+](C)(C)C.[Br-] [Cetrimonium Bromide (CTAB)] + CC(C)C[C@H](NC(=O)[C@H](CCc1ccccc1)NC(=O)CN1CCOCC1)C(=O)N[C@@H](Cc1ccccc1)C(=O)N[C@@H](CC(C)C)C(=O)[C@@]1(C)CO1 [Carfilzomib],53.1
3,CCCCCCCCCCCC[N+](C)(C)CCOc1ccccc1.[Br-] [Domiphen Bromide] + CC(C)C[C@H](NC(=O)[C@H](CCc1ccccc1)NC(=O)CN1CCOCC1)C(=O)N[C@@H](Cc1ccccc1)C(=O)N[C@@H](CC(C)C)C(=O)[C@@]1(C)CO1 [Carfilzomib],57.1
4,CCCCCCCCCCCCCCCC[n+]1ccccc1.[Cl-] [Cetylpyridinium Chloride] + CC(C)C[C@H](NC(=O)[C@H](CCc1ccccc1)NC(=O)CN1CCOCC1)C(=O)N[C@@H](Cc1ccccc1)C(=O)N[C@@H](CC(C)C)C(=O)[C@@]1(C)CO1 [Carfilzomib],48.1
5,Cc1cc(C(C#N)c2ccc(Cl)cc2)c(Cl)cc1NC(=O)c1cc(I)cc(I)c1[O-].[Na+] (stereo not given) [Closantel Sodium] + CC(C)C[C@H](NC(=O)[C@H](CCc1ccccc1)NC(=O)CN1CCOCC1)C(=O)N[C@@H](Cc1ccccc1)C(=O)N[C@@H](CC(C)C)C(=O)[C@@]1(C)CO1 [Carfilzomib],65.9
